The source of these data is PubChem BioAssay AID463173 (ICCB-Longwood Screening Facility, Harvard Medical School, 2010).

The whole screen tested about 52,000 compounds, of which about 4,300 (8.3%) were called active. Shown is part of a subset that was picked to be rich in actives. Unmarked numbers belong to inactive results. No stated cut-off is given here; in the data, active means survival mostly below about 52% (no sharp cut-off); inactive means mostly above about 56%.

For this test, the system named is DeltatarO mutant. The test can be described thus: growth inhibition of S. aureus wild type versus tarO mutant, primary screen, teichoic acid synthesis inhibitors, RN4220, OD600 (AID 463173). Conditions: OD600, 18 h, stronger effect = lower value, screened at 18.75 µg/mL (by protocol).
Take `CCc1nc(Nc2ccc(F)c(Cl)c2)c2c3c(sc2n1)CCCC3`: the survival is -4% (active).

Consider `O=C(O)c1ccc(CN2CCCCC2)cc1`, for which the survival is 79%.

In the case of `COc1ccccc1NC(=O)c1c(-c2ccc(C)cc2)nnc2ccccc12`, the survival is 105%. To `O=C(Nc1ccc(Br)cc1F)C1CCN(c2nc3ccccc3[nH]2)CC1` belongs 102%. In the case of `Cc1ccc(CCNC(=O)c2ccc3c(Cl)c4c(nc3c2)CCCC4)cc1`, the survival was 61%. Take `COCCNC(=O)CCn1nc(-c2ccc(Cl)cc2)c2ccccc2c1=O`: the survival was 77%. The same measure for `Cc1cccc2c(=O)cc(CSc3ccccc3NC(=O)c3cccc(Br)c3)[nH]c12`: 86%. To `Cc1ccc2oc(-c3cccc(NC(=O)c4cccc5c(Br)cccc45)c3)nc2c1` belongs 153%. The same measure for `COc1cccc(Cn2c(=O)n(CC3CCC(C(=O)N4CCOCC4)CC3)c(=O)c3sccc32)c1` (stereo not drawn): 124%; for `CCc1c(C)sc2c1CCN(Cc1cccc(OC)c1)C2c1ccccc1` (stereo not drawn): 60%. `Cc1ccc(CSc2nc3ccncc3n2Cc2nc(-c3ccc(Cl)cc3)oc2C)cc1`: the survival was 63%.

For `CC(C)c1cc(C(=O)NCc2ccccc2)no1`, the survival is 54%. Turning to `Fc1ccc(Cc2cn3cc(-c4ccccc4)nc3s2)cc1`, the survival was 51% (active). The same measure for `Cc1cccc(C(=O)NCc2nc3ccccc3n2Cc2ccccc2Cl)c1`: 106%. Take `Cc1oc(-c2cccc(Cl)c2)nc1CN1CCC(C(=O)NCCc2ccc(Cl)cc2)CC1`: the survival is 87%. With `Cc1ccccc1Cc1c(C)nc2nc(SCC(=O)N(C)c3ccccc3)nn2c1C`, the survival was 78%. The same measure for `Cc1cccc(C)c1NC(=O)c1oc2c(c1C)-c1nn(Cc3ccccc3)cc1CC2`: 23% (active); for `Cc1ccc(OCCSc2nc3ccccc3n2CC(=O)N2CCCCC2)c(C)c1`: 51%. For the compound `COc1ccc(NC(=O)Cn2c(=O)oc3cc(Cl)ccc32)c(OC)c1`, the survival is 91%. The same measure for `Cc1ccc(CCNC(=O)C2COc3ccccc3C2)cc1` (stereo not drawn): 74%; for `CNCCCc1cc(C)ccc1O`: 59%. On to `COc1ccc(Nc2c3c(nc4ccccc24)CCC3)cc1Cl`, for which the survival was 59%. To `Cc1cc(C)c(NC(=O)Cn2nnc(-c3ccccc3)n2)c(C)c1` belongs 63%; to `Cc1cccc(NC(=O)c2cc3c(=O)n4cccc(C)c4nc3s2)c1C`, 65%.

On to `O=S(=O)(c1ccc(Br)cc1)c1nc(-c2ccco2)oc1SCc1ccccc1F`, for which the survival is 44% (active). `CCOc1ccccc1C(=O)Nc1ccc(S(=O)(=O)Nc2onc(C)c2C)cc1`: the survival is 77%. As for `CCCSCCCNC(=O)CN1C(=O)COc2ccc(S(=O)(=O)N3CCCC3)cc21`, the survival is 71%. As for `CCc1ccc(/C=C(/C#N)c2nc(-c3ccc(C)cc3)cs2)cc1`, the survival is 8% (active). To `CN1C(=O)/C(=C2/SC(=S)N(c3cccc(O)c3)C2=O)c2ccccc21` belongs 54%; to `COc1ccccc1CNC(=O)C1CCN(c2nc3ccc(Cl)cc3[nH]2)CC1`, 25% (active).

Take `O=C(Nc1ccc(C(=O)OCc2cc(=O)n3c4c(sc3n2)CCCC4)cc1)c1ccc(Cl)cc1`: the survival was 92%. The same measure for `CCOc1ccc(NC(=O)c2c(NC(=O)c3ccco3)sc3c2CCC(C(C)(C)C)C3)cc1` (stereo not drawn): 68%. Take `O=C(CSc1nc(-c2ccc(F)cc2)[nH]c1-c1ccc(F)cc1)Nc1ccc2c(c1)OCO2`: the survival was 97%. The same measure for `Cc1cc(Br)ccc1NC(=O)c1coc(=O)c2ccccc12`: 90%; for `CCN1CCOC(=O)C1CC(=O)Nc1ccc(C(C)=O)cc1` (stereo not drawn): 59%; for `Cc1ccccc1CN1c2ccccc2-c2nc(SCC(=O)c3ccccc3)ncc2S1(=O)=O`: 102%. To `COC(=O)c1c(NC(=O)c2ccccc2C(=O)O)sc2c1CCCC2` belongs 92%.

As for `Cc1cc(OCC(=O)NCCc2nc3ccccc3[nH]2)cc(C)c1Cl`, the survival was 44% (active). For `Cc1ccccc1NC(=O)CSc1nc2ccc(NC(=O)c3cccs3)cc2s1`, the survival was 91%. The same measure for `CCOC(=O)c1ccc(NC(=O)CC2C(=O)N(c3cccc(C)c3)C(=O)N2CCOC)cc1` (stereo not drawn): 74%.

Turning to `N#CC1=C(N)c2ccccc2CC12CCCCC2`, the survival was 31% (active).

As to `CCOC(=O)C1CCCN(S(=O)(=O)c2ccc(OC)cc2)C1` (stereo not drawn), the survival was 76%. The same measure for `Cc1ccc(C2=Nc3ccccc3N(CC(=O)NCc3ccc(F)cc3)C(=O)C2)cc1C`: 90%. In the case of `Cc1cc(N2CCC(C(=O)Nc3ccc(F)cc3F)CC2)n2nc(C)c(-c3ccc(Cl)cc3)c2n1`, the survival is 86%. The same measure for `Cc1ccc(C)c(N2CCN(C(=O)c3ccc4c(=O)n(CCc5ccccc5)c(=O)[nH]c4c3)CC2)c1`: 55% (active); for `COc1ccc(Cn2cc(S(=O)(=O)c3ccc(Cl)cc3)c(=O)c3cc4c(cc32)OCO4)cc1`: 58%; for `O=c1n(Cc2ccc(F)cc2)c2ccccc2c2nc(-c3ccccc3)nn12`: 86%. With `CCCn1c(CCCNC(=O)c2ccccc2OC)nc2ccccc21`, the survival was 111%.

`Cc1ccccc1Cc1c(C)nc2c(-c3ccccc3)c(C)[nH]n2c1=O`: the survival is -3% (active). In the case of `Cc1ccc(NC(=O)CCNS(=O)(=O)c2ccc3c(c2)CCN3C(=O)C2CC2)c(Cl)c1`, the survival is 83%. To `CCOC(=O)Cn1c(=O)oc2cc(S(=O)(=O)NC(C)c3ccccc3)ccc21` (stereo not drawn) belongs 66%. To `COc1ccc(S(=O)(=O)c2c(O)c(C)cc(NC(=O)c3ccccc3)c2C(C)C)cc1` belongs 80%; to `CN(C)c1ccc(-c2cc(-c3ccccc3)c(C#N)c(N)n2)cc1`, 105%. Take `COc1ccc(/C=C/c2noc(-c3ccccc3O)n2)cc1OC`: the survival was 130%. Turning to `Cc1nn(-c2ccccc2)c(=O)c2ccccc12`, the survival was 92%. `COc1ccc(OC)c(NS(=O)(=O)c2ccc3c(c2)C(C)(C)C(=O)N3C)c1`: the survival is 48% (active). On to `CC1CCc2c(sc(NC(=O)c3ccccc3)c2C(=O)Nc2ccccc2)C1` (stereo not drawn), for which the survival was 42% (active).

Regarding `Cc1ccc(-c2nnn3c2nc(NCC(C)c2ccccc2)c2ccccc23)cc1` (stereo not drawn), the survival is 91%. As to `Cc1c(C(=O)NCc2cccc(F)c2)oc2c1-c1[nH]ncc1CC2`, the survival is 71%.

In the case of `CCOc1ccc(CCNC(=O)c2cc3n(n2)CCCN(Cc2ccc(C)cc2)C3=O)cc1OCC`, the survival is 112%. To `CCOc1ccc(NC(=O)c2ncn(-c3ccccc3)n2)cc1` belongs 83%; to `O=C(CSc1nc2ncccc2o1)Nc1cccc(C(F)(F)F)c1`, -1% (active); to `CC1CCN(C(=O)c2c(NC(=O)c3ccccc3Cl)sc3c2CCC(C(C)(C)C)C3)CC1` (stereo not drawn), 10% (active). To `CCOc1ccc(CNC(=O)CCC(=O)N2CC(C)Sc3ccccc32)cc1` (stereo not drawn) belongs 56%; to `COc1ccc(-c2noc(-c3ccc(NCc4ccccc4OC)c([N+](=O)[O-])c3)n2)cc1`, 57%. In the case of `COc1ccc(CNC(=O)c2cccn2-c2nnc(N3CCCC3)s2)c(OC)c1`, the survival is 91%. Consider `COc1ccc(NC(=O)c2ccco2)cc1NC(=O)C(C)C`, for which the survival was 84%. Regarding `CCOC(=O)c1cnc2c(ccc3ccccc32)c1Nc1ccc(Cl)cc1`, the survival was 23% (active).

As for `Cc1ccc(N2CCN(C(=O)c3nn(C)c4c3CS(=O)(=O)c3ccccc3-4)CC2C)cc1` (stereo not drawn), the survival was 56%. `CC(C)NS(=O)(=O)c1ccc(OCC(=O)N2CCN(c3cccc(Cl)c3)CC2)cc1`: the survival was 95%. For `Cc1ccc(-c2cc(C(=O)NCc3cnn(C)c3C)c3cc(Br)ccc3n2)cc1`, the survival was 36% (active). The same measure for `Cc1ccc(C(C)C)c(OCC(=O)Nc2ccc(O)c(-c3nc4cc(Cl)ccc4o3)c2)c1`: 73%; for `CCC1CN(C(=O)N2CCC(C(=O)NCCCc3ccccc3)CC2)c2ccccc2O1` (stereo not drawn): 69%. The same measure for `Cc1noc(/C=C/c2ccco2)c1S(=O)(=O)N1CCC(C(=O)Nc2ccc(F)c(Cl)c2)CC1`: 100%; for `CCOC(=O)c1cc2c(ccn2-c2ccc(F)cc2)n1CC(=O)N1C(C)CCCC1C` (stereo not drawn): 103%. To `COc1ccccc1NC(=O)Cn1c(SCC(=O)N(C)c2ccccc2)nc2ccccc21` belongs 119%; to `Cc1ccc(N2CC(NC(=O)CCCc3ccccc3)CC2=O)cc1` (stereo not drawn), 66%; to `Cc1ccc(C)c(NC(c2ccccc2)c2nnc(-c3ccccc3F)o2)c1` (stereo not drawn), 4% (active). On to `COc1ccc(-c2cc3nc(-c4ccc(C)cc4)cc(C(F)(F)F)n3n2)cc1`, for which the survival is 135%. To `CC1CCC(NC(=O)c2ccc3c(c2)N(Cc2cccc(Cl)c2)C(=O)c2ccccc2S3(=O)=O)CC1` (stereo not drawn) belongs 74%; to `CCc1ccc(C2c3c(-c4cc(C)ccc4O)n[nH]c3C(=O)N2Cc2cccnc2)cc1` (stereo not drawn), 61%; to `CCOc1ccccc1NC(=O)C1CCN(S(=O)(=O)c2cccs2)CC1`, 58%. To `CCN(c1ccccc1)S(=O)(=O)c1ccc(Cl)cc1` belongs 92%; to `CCc1ccccc1NC(=O)Cc1c(C(=O)O)[nH]c2ccc(Cl)cc12`, 80%; to `Cc1cccc(CN2C(=O)c3ccccc3S(=O)(=O)c3ccc(C(=O)OCC4CCCO4)cc32)c1` (stereo not drawn), 90%. The same measure for `N#C/C(=C\Nc1ccccc1O)c1nc2ccccc2o1`: 1% (active); for `CCc1c(C)nc2cc(-c3cc(OC)cc(OC)c3)nn2c1NCCCN(CC)CC`: 113%; for `CC1(C)OC(=O)C(=C2CCCCCN2)C(=O)O1`: 99%. For `CN1CCc2nc3sc(C(=O)Nc4cccc(C#N)c4)c(N)c3cc2C1`, the survival is 54% (active).

Turning to `CCC(=O)C1=C(c2ccccc2)N(C(=O)CC)n2c(nnc2C2CCCCC2)S1`, the survival was 55%. The same measure for `Cc1ccc(CCNC(=O)c2ccc(CSCc3ccccc3Cl)o2)cc1`: 87%; for `Cc1ccc(C)c(NC(=O)CCNS(=O)(=O)c2ccc3c(c2)CCCC(=O)N3)c1`: -4% (active). On to `c1ccc(-n2nc3ccc4nonc4c3n2)cc1`, for which the survival was 86%.
